# L3MBTL1 block – inhibitors of human L3MBTL1. Q9Y468. 0.66% of 230,000 active. Potency, µM (series often up to 57.1 µM), inactives show top-dose activity, negative = inhibition, hits mostly inhibitors. AID 485360. AlphaScreen L3MBTL1–H3K9me1 peptide binding; note: nearly all actives have a fitted effect of over 60% in size
#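 Read-out is AlphaScreen signal from streptavidin donor and nickel chelate acceptor beads (10 ug/mL final each) bridging L3MBTL1 (50 nM) and biotinylated K9-monomethylated H3(1-15) peptide (75 nM), after 30 min compound exposure at room temperature.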
# RECQ1 inh-1 – inhibitors of human RECQ1 DNA helicase; Potency, µM (titrated, usually from 57.3 µM), for inactives: at the top dose activity, negative = inhibition, usual class: inhibitors; 0.54% of 240,000 active; RECQ1 DNA unwinding, red fluorescence kinetic read; P46063;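 note: plate controls were vehicle for no effect and no enzyme for full effect; nearly all actives have a fitted effect of over 30% in size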
#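 50 nM RECQ1T1 preincubated 15 min with compound in Tris pH 8.0 buffer with MgCl2, DTT, Tween-20 and 2.5 ug/ml poly(dI-dC); started with 200 nM TAMRA/BHQ-2 forked duplex and 2 mM ATP. Unwinding read as fluorescence (525/598 nm), two reads 2 h apart.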
# BLM inh-1 – blocks DNA unwinding by human BLM helicase | Potency, µM (series often up to 56.1 µM), for inactives: top-dose activity change, negative = inhibition, usual class: inhibitors | 0.2% of 350,000 active | recombinant BLM DNA unwinding, fluorescence dequenching | AID 2528;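 note: plate controls were vehicle for no effect and no enzyme for full effect; nearly all actives have a fitted effect of over 35% in size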
# APEX1 inh – APE1 (human) endonuclease inhibition; P27695; recombinant APE1, TAMRA/BHQ-2 abasic DNA cleavage fluorescence; Potency, µM (series often up to 65.8 µM), without a hit: top-dose activity change, negative = inhibition, usual class: inhibitors; 0.35% of 350,000 active;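 note: plate controls were vehicle for no effect and reference inhibitor for full effect; nearly all actives have a fitted effect of over 55% in size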
#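 Endonuclease cleavage of a quenched abasic-site DNA duplex (50 nM) by APE1 (0.75 nM) was tracked by TAMRA dequenching. Compounds were preincubated with enzyme 15 min at room temperature; data normalized to buffer-only and DMSO wells plus NSC13755 control.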
# WRN helicase inh – inhibitors of human WRN helicase. Q14191. WRN helicase unwinding, fluorescent forked duplex, kinetic. Potency, µM (series often up to 114 µM), inactives show at the highest dose activity change, negative = inhibition, most hits filed as inhibitors. 0.46% of 360,000 active; note: nearly all actives have a fitted effect of over 55% in size
#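 Fluorescence dequenching readout, ex 525 nm/em 598 nm, kinetic mode: forked duplex DNA (100 nM final) with adjacent fluorophore and quencher unwound by WRN (20 nM final) with 2 mM ATP. Compound preincubation 15 min, room temperature.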
# BLM inh-2 – confirmation of inhibitors of human Bloom syndrome helicase BLM. Potency, µM, for inactives: max response, negative = inhibition, usual class: inhibitors. shares compounds with BLM inh-1. AID 2585. 40% of 220 active. BLM DNA unwinding, fluorescence quenching, biochemical;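 note: strand separation dequenches TAMRA so unwinding raises red fluorescence; series mostly up to about 69 µM; nearly all actives have a fitted effect of over 45% in size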
# RECQ1 inh conf – confirmation of human RECQ1 helicase inhibitors. shares compounds with RECQ1 inh-1. RECQ1 helicase DNA unwinding, fluorescence. Potency, µM (top dose mostly 229 µM), for the others: at the top dose activity change, negative = inhibition, actives largely listed as inhibitors. 28% of 610 active. AID 2708; note: nearly all actives have a fitted effect of over 45% in size
# RECQ1 ADP FP – displaces ADP in a fluorescence polarization counter-screen for RECQ1 hits. shares compounds with RECQ1 inh-1. ADP fluorescence polarization displacement counterscreen. Potency, µM (highest dose often 228 µM), for the others: top-dose activity change, negative = inhibition, most hits filed as inhibitors. 27% of 530 active. AID 2711; note: nearly all actives have a fitted effect of over 45% in size
# RECQ1 inh-2 – RECQ1 helicase inhibition confirmed, round 2; shares compounds with RECQ1 inh-1; recombinant RECQ1 DNA unwinding, red fluorescence; Potency, µM (doses to about 119 µM), inactives show at the highest dose activity, negative = inhibition, usual class: inhibitors; 15% of 1,100 active; note: nearly all actives have a fitted effect of over 50% in size
# * = called active by the depositor; i = inactive; ? = inconclusive; . = no result given; [ ] = dose if it differs, or a comment. Most compounds without a hit are left out; they make up all but 0.92% or so of the library. Calls come from the whole dose curve; as a rule, active = well fitted curve in the direction sought with a large enough effect; inconclusive = small, poorly fitted or top-dose-only effect, or another doubt; inactive = no such curve, though single readings can be large; an effect the other way counts as inactive or inconclusive. Unless noted, % is set by controls: 0 for no effect and ±100 for the full control effect; potency is the fitted concentration of half-maximal effect.
SMILES,L3MBTL1 block,RECQ1 inh-1,BLM inh-1,APEX1 inh,WRN helicase inh,BLM inh-2,others
COc1cccc(C2/C(=C(\O)c3ccc4c(c3)OCCO4)C(=O)C(=O)N2CCN(C)C)c1 (stereo unspecified),6.6%,i,8.91µM*,?,-10.0%,-7.1%,
N#Cc1c(SCC(=O)Nc2nncs2)sc2c(O)cc(=O)[nH]c12,.,.,11.2µM*,-91.6%,14.1µM*,?,
O=[N+]([O-])c1ccc(Nc2nc(N/N=C/c3cccc(F)c3)nc(N3CCCC3)n2)cc1,-2.3%,-0.1%,4.2%,?,-24.6%[57.1 µM],.,
CCOC(=O)N1CCC2(CC1)OC(=O)C(C)=C2C(=O)NCc1ccc(C)cc1,.,.,-3.5%,.,.,.,
CN(C)c1ccc(/C=C2\SC(=O)N(CC(O)Cn3c4ccccc4c4ccccc43)C2=O)cc1 (stereo unspecified),-2.7%,3.5%,-3.2%,1.5%,?,.,
CC[C@H](C)[C@H](NC(=O)[C@@H]1CCCN1C(=O)[C@H](Cc1cnc[nH]1)NC(=O)[C@@H](NC(=O)[C@H](Cc1ccc(O)cc1)NC(=O)[C@@H](NC(=O)[C@H](CCCN=C(N)N)NC(=O)CNC)C(C)C)[C@@H](C)CC)C(=O)O,.,-3.6%,-0.4%,1.4%,.,.,
Cc1ccc(-n2cccc2/C=C2\C(=N)N3N=C(c4ccco4)SC3=NC2=O)cc1,?,?,20µM*,10µM*,?,28.9µM*,RECQ1 inh-2=?
Nc1ccc(N2CCCCC2)c2nonc12,?,?,22.4µM*,-2.7%,?,1.2%,RECQ1 inh-2=-2.3%
O=C(CSc1ccccn1)Nc1ccc2c(c1)C(=O)c1ccccc1C2=O,-3.4%,-0.9%,25.1µM*,?,39.8µM*,?,
CCC(=O)O[C@H]1C(O[C@@H]2C(C)[C@H](O[C@H]3C[C@@](C)(OC)C(O)C(C)O3)C(C)C(=O)OC(CC)[C@@](C)(O)C(O)[C@H](C)C(=O)C(C)C[C@]2(C)O)OC(C)CC1N(C)C (stereo partly specified),.,11.2µM*,28.2µM*,.,.,42.9µM*,RECQ1 inh conf=36.3µM*
Cc1cccc(N2C(=O)CSC23C(=O)N(CC(=O)NCc2ccccc2Cl)c2ccccc23)c1 (stereo unspecified),.,.,-7.8%,.,.,.,
N#Cc1c2nc3ccccc3nc2n2cc(NC(=O)c3ccc(F)cc3)ccc12,-45.5%,-6.2%,12.6µM*,3.5%,20µM*,7.25µM*,
Cc1c(C(=O)Nc2ccc(F)cc2)cn2c(nc3ccccc32)c1C#N,.,-8.1%,-6.9%,28.2%,-1.2%,.,
COc1ccccc1CNC(=O)c1ccc(-c2nc(CS(=O)(=O)c3ccc(C)cc3)c(C)o2)cc1,.,.,-6.7%,.,.,.,
O=C(/C=C/c1ccccc1Cl)Nc1ccc2c(c1)C(=O)NC2=O,.,-23.4%,31.6µM*,12.6µM*,?,?,
CCOC(=O)/C=C1\CC(C(=O)OCC)Oc2c(OC)cccc21 (stereo unspecified),7.1%,-6.6%[81.1 µM],2.1%[75.6 µM],-6.0%,-8.6%,5.7%,
O=C(CSc1ccc(-c2ccco2)nn1)c1ccccc1,?,-5.4%,25.1µM*,0.1%,?,-6.1%,
O=c1[nH]c(Nc2ccc(F)cc2)cc2ccccc12,.,?,31.6µM*,6.6%,-10.5%,?,RECQ1 inh-2=-30.4%
Cn1c(SCC(=O)c2cc(Cl)c(Cl)s2)nnc1-c1ccco1,-13.9%,-6.1%,12.6µM*,1.6%,?,?,
CNC(=O)COC(=O)c1c2c(nc3ccccc13)CCC2,?,?,-12.2%,-5.5%,-17.2%[57.1 µM],.,RECQ1 inh-2=?
COc1cccc(Cn2c(=O)c(-c3ccc(F)cc3)nc3cnc(N4CCNCC4)nc32)c1,.,i,-0.4%,0.2%,.,.,
C=CCN1C(=O)/C(=C\C(C)=C\c2ccccc2)SC1=S,1.2%[2.29 µM],.,-1.6%,-6.7%,8.0%,.,
Cc1ccc(-c2nn3c(C)nnc3s2)cc1NC(=O)c1ccc(-c2ccc(Cl)cc2Cl)o1,7.2%,i,11.2µM*,-2.3%,?,7.25µM*,
CCn1ncc(Br)c1C(=O)Nc1ccc(C(=O)OC(C)C)cc1,.,-12.1%,3.55µM*,-2.6%,-5.8%,?,
Cc1ccccc1OCCCCc1c(C)n[nH]c1C,-5.6%,?,-2.6%,-0.8%,-7.3%,.,RECQ1 inh-2=-13.9%
SMILES,L3MBTL1 block,RECQ1 inh-1,BLM inh-1,APEX1 inh,WRN helicase inh,BLM inh-2,others
O=C(O)C1CSC(c2ccco2)N1 (stereo unspecified),43.9%,31.6µM*,25.1µM*,14.1µM*,14.1µM*,3.3%,
CCOC(=O)c1cc2c(=O)n3ccccc3nc2n(Cc2ccco2)c1=NC(=O)c1ccc(OC)cc1,?,?,?,-7.3%,0.4%,.,RECQ1 inh-2=-26.9%
CC1=NN(c2ccccc2)C(=O)/C1=C\C=C\c1ccccc1,-8.5%,-2.9%,-8.1%,1.1%,-14.4%[11.6 µM],.,
COC1[C@@H](O[C@@H]2O[C@H](C)[C@@H](O[C@H]3C[C@@](C)(O)[C@H](OC(=O)CC(C)C)[C@H](C)O3)[C@H](N(C)C)[C@H]2O)[C@@H](CC=O)C[C@@H](C)[C@@H](O)/C=C/C=C/C[C@@H](C)OC(=O)C[C@H]1OC(C)=O (stereo partly specified),.,.,.,-2.0%[21 µM],.,.,
C[C@@H]1C(=O)O[C@H]2[C@H](O)[C@@]34[C@H]5CC(C(C)(C)C)[C@]36[C@H](OC(=O)[C@H]6O)O[C@]4(C(=O)O5)[C@@]12O (stereo partly specified),.,-26.6%,-3.6%,?,.,.,
Cc1cccc(Nc2nn3c(=O)c4cc5c(cc4nc3s2)OCO5)c1,.,.,11.2µM*,.,.,10.2µM*,
O=S(=O)(Cc1ccccc1)c1nnnn1C1CCCCC1,.,i,2.1%,-1.0%,.,.,
CCOC(=O)C1CCN(c2nc3ccccc3n2CC(=O)c2ccccc2)CC1,-9.4%,i,20µM*,0.1%,-5.9%,-1.7%,
c1ccc(Nc2ccccc2)cc1,6.4%,-17.0%,.,36.5%,-6.3%,.,
COc1cc(Cl)c(C)cc1NC(=O)CSc1ncc(S(=O)(=O)c2ccc(C(C)(C)C)cc2)c(=O)[nH]1,.,.,15.8µM*,.,.,22.9µM*,
Nc1c(Cl)ncnc1N/N=C/c1ccc2ccccc2n1,?,-9.8%,-22.0%,-7.8%,?,.,
S=C(Nc1ccc2nsnc2c1)N1CCCC1,24.6%,?,7.94µM*,?,-25.5%,?,RECQ1 inh-2=11.8%
O=C(O)c1ccccc1/C=N/NC(=O)c1cc(-c2ccco2)nc2ccccc12,?,22.4µM*,14.1µM*,22.4µM*,?,?,RECQ1 inh conf=39.8µM*;RECQ1 ADP FP=39.8µM*
CCn1c(=O)c(C(=O)NNS(=O)(=O)c2ccc(Br)cc2)c(O)c2ccccc21,4.9%,?,-15.1%,8.4%,-2.8%,.,RECQ1 inh-2=?
CCOc1ccc(-c2nc(SCC(=O)Nc3cc(F)ccc3F)n3[nH]c(=O)cc3n2)cc1,.,.,10µM*,.,.,11.5µM*,

# Bioassay records: PubChem BioAssay, National Center for Advancing Translational Sciences (NCATS)
